Our source for the growth values is PubChem BioAssay (NCI).

The panel holds about 83,000 compounds, 20% with a hit somewhere; the sample as a whole holds those more often.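 Step 1: grow cells in 96-well plates. Step 2: add test compound at a single concentration. Step 3: incubate 48 h. Step 4: record percent growth.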 A number with no mark means an inactive call. Activity calls are given as the source filed them. Rule for the calls: active = growth percent below 10; inactive = the rest.

What all share (assay): NCI-60 one-dose screen, 48 h (100 = growth as untreated, 0 = no growth, -100 = all killed)
Details in all cases: 10 µM unless noted

Assay [1] relates to DU-145 prostate.
In assay [2] the test system is K-562 leukemia.
In assay [3] the test system is MALME-3M melanoma.
In assay [4] the test system is MDA-MB-231 breast.
Assay [5] deals with SF-268 CNS.
For assay [6], the system named is SF-295 CNS.
The subject of assay [7] is SF-539 CNS.
The subject of assay [8] is UACC-257 melanoma.
For assay [9], the system named is HCT-15 colon.
The test system of assay [10] is HT29 colon.
For assay [11], the system named is SNB-75 CNS.
For assay [12], the system named is SNB-19 CNS.
For assay [13], the system named is U251 CNS.
Assay [14] has as its system PC-3 prostate.
For assay [15], the system named is UACC-62 melanoma.
Assay [16] deals with LOX IMVI melanoma.
In assay [17] the test system is SK-MEL-28 melanoma.

Consider `Cn1ccnc1C(=O)/C=C/c1ccc(C(=O)Nc2ccc(S(F)(F)(F)(F)F)cc2)cc1`, for which the growth in assay [1] is 15.6%; in assay [2] it was 2.18% (active); in assay [3], 59.6%; in assay [4] it was 22.4%; in assay [5], 15.3%; in [6], 32.7%. The growth is -37.1% (active) in assay [7]; 42.4% in assay [8]; 3.65% (active) in assay [9]; 12% in assay [10]; 12.2% in [11]; 9.4% (active) in [12]. Further, the growth was -6.93% (active) in [13]; 17.4% in assay [14]; 53.5% in assay [15]; -79.5% (active) in [16]; 79.5% in assay [17].
On to `O=C(CCc1nc(-c2cccc(Cl)c2)no1)Nc1ccccn1`, for which the growth is 109% in assay [1]; 87.5% in [2]; 91.7% in assay [3]; 95.6% in assay [4]; 104% in assay [5]; 94% in assay [6]. The growth in [7] was 96.6%; in assay [8], 114%; in assay [9] it was 95.2%; in assay [10] it was 106%; in [11], 93.7%; in [12], 97.6%. For the same compound, the growth in assay [13] is 111%; in [14], 97.4%; in assay [15] it was 91%; in [16], 97.3%; in assay [17], 99.5%.
For the compound `COc1ccc(/C=C2\COc3ccc(O)cc3C2=O)c(OC)c1`, the growth was 65.8% in [1]; 12.4% in assay [2]; 60.9% in [3]; 60.9% in [4]; 70.2% in assay [5]; 80.1% in assay [6]. For the same compound, the growth was 57.5% in assay [7]; 74.8% in assay [8]; 34.4% in [9]; 38.2% in assay [10]; 47.5% in assay [11]; 55.3% in assay [12]. Further, the growth was 50.3% in assay [13]; 57.2% in assay [14]; 50% in assay [15]; 45.4% in [16]; 64% in assay [17].
In the case of `C=CCO[C@H]1CO[C@H]2[C@@H]1OC[C@@H]2Oc1ccc(Nc2ccnc(Nc3ccc(O[C@H]4CO[C@H]5[C@@H]4OC[C@@H]5OCC=C)c(Cl)c3)n2)cc1Cl`, the growth in assay [1] was -50.2% (active); in [2], -32.4% (active); in assay [3] it was -95.8% (active); in [4] it was -92.8% (active); in [5], -61.6% (active); in assay [6], -77.8% (active). The growth is -87.5% (active) in assay [7]; 107% in assay [8]; -78.5% (active) in [9]; -5.18% (active) in assay [10]; 0.0674% (active) in assay [11]; -90.3% (active) in assay [12]. For the same compound, the growth was -59.5% (active) in assay [13]; 14% in assay [14]; -92.2% (active) in assay [15]; -95% (active) in [16]; -80.3% (active) in assay [17].
Consider `COc1ccc(OC)c(/C=C2\COc3ccc(O)c(O)c3C2=O)c1`, for which the growth was 3.87% (active) in assay [1]; 5.87% (active) in assay [2]; -5.32% (active) in [3]; 9.33% (active) in assay [4]; 15.9% in assay [5]; 78.4% in assay [6]. For the same compound, the growth was -23.1% (active) in assay [7]; 49.4% in assay [8]; 1.18% (active) in assay [9]; 33.7% in [10]; 11.7% in [11]; 33.9% in [12]. Besides, the growth in assay [13] was 19%; in assay [14], 26.6%; in assay [15] it was 28.9%; in assay [16], -63.1% (active); in assay [17], 48.7%.
With `C=C1C(=O)O[C@H]2[C@H]1CC/C(COC(=O)/C=C\C(=O)NCc1ccc(Cn3c(=O)sn(-c4ccc(Cl)cc4)c3=O)cc1)=C\CC[C@@]1(C)O[C@@H]21`, the growth in assay [1] is -94.7% (active); in [2], -20.5% (active); in assay [3] it was -93.1% (active); in assay [4], -86.1% (active); in [5], -74.4% (active); in [6], 56.2%. Also, the growth in assay [7] is -100% (active); in [8], -64.8% (active); in assay [9], -33.8% (active); in [10], -28.3% (active); in [11], -83.5% (active); in assay [12], -8.33% (active). Further, the growth in assay [13] is -78.3% (active); in assay [14] it was -64.1% (active); in assay [15], -97.6% (active); in [16] it was -84.9% (active); in assay [17], -93.5% (active).
Turning to `CCOC(=O)c1sc(-c2ccc(OS(=O)(=O)c3ccc(C(C)(C)C)cc3)c(C=O)c2)nc1C`, the growth in [1] is 43.8%; in [2], 16.1%; in [3], 45.1%; in assay [4], 53.7%; in [5] it was 32.9%; in [6], 28.6%. Further, the growth was 45.6% in [7]; 52% in assay [8]; 12.5% in assay [9]; 19.7% in assay [10]; 22.9% in assay [11]; 29.7% in assay [12]. Moreover, the growth in assay [13] is 26%; in [14] it was 16.2%; in assay [15], 46.1%; in [16], 43.3%; in assay [17] it was 81.9%.
On to `COc1ccc(/C(C)=C(\c2ccc(Cl)cc2)c2ccc(OCCN3CCCCCC3)cc2)cc1F`, for which the growth in assay [1] is 67.5%; in assay [2], 1.96% (active); in assay [3], -3.61% (active); in assay [4], 55.1%; in assay [5] it was 68.3%; in assay [6], -7.79% (active). For the same compound, the growth is 24.5% in [7]; 39% in assay [8]; -23.9% (active) in assay [9]; 10% in [10]; 75.6% in [11]; 65.9% in assay [12]. Moreover, the growth in [13] is 39.8%; in assay [14], 41%; in assay [15], 48.2%; in assay [16], -47% (active); in assay [17], 26%.
Take `COc1cccc(/C=C2\COc3ccc(O)cc3C2=O)c1OC`: the growth in assay [1] is 45.1%; in assay [2] it was 5.8% (active); in [3], 73.9%; in assay [4], 85.1%; in assay [5], 85%; in assay [6] it was 95.7%. The growth was 72.2% in assay [7]; 83.3% in assay [8]; 45.4% in assay [9]; 19.2% in assay [10]; 86.5% in [11]; 67.4% in assay [12]. For the same compound, the growth was 54.3% in assay [13]; 56.2% in assay [14]; 71% in [15]; -19.7% (active) in assay [16]; 96.6% in assay [17].
